Compound activity: PubChem BioAssay, The Scripps Research Institute Molecular Screening Center
Only some compounds are listed: those with a hit (about 5.7% of all), similar ones and a draw of the others.
DAX1 inh-1 = DAX1 (NR0B1) inhibition, primary screen | inhibition, % at 6.8 µM | 370,000 compounds, 1.1% hits | AID 652010 | HEK293T StAR-luciferase reporter, SF-1/DAX-1 repression relief;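 active means inhibition above the mean over all tested compounds plus 3 SD, cut at about 3.6% in these data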;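 further: higher inhibition means more luminescence from relief of DAX-1 repression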
hgDAF-12 ag = activates the H. glycines DAF-12 receptor ligand-binding domain; AID 687014; activation, % at 6.8 µM; 370,000 compounds, 1.8% hits; HEK293 GAL4-hgDAF12 UAS-luciferase reporter, agonist luminescence; normalized to butyrate control;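 active means activation above a cutoff set at the mean of all screened compounds plus 3 SD, cut at about 10% in these data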
hcDAF-12 act = activates DAF-12 receptor from parasite H. contortus. activation, % at 6.8 µM. 370,000 compounds, 1.4% hits. HEK293 hcDAF-12 lit1-tk-luc reporter, luminescence; 0% DMSO, 100% Δ7-dafachronic acid. AID 652067;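 active means activation above the mean of all tested compounds plus 3 SD, cut at about 5.5% in these data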
ssDAF-12 act = S. stercoralis DAF-12 activation, primary screen | 370,000 compounds, 1% hits | activation, % at 6.8 µM | HEK293 ssDAF-12/GRIP1 lit1-tk-luc reporter, luminescence; % of 3 µM dafachronic acid response;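 active means activation above the mean over all tested compounds plus 3 SD, cut at about 0.9% in these data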
DAX1 inh-2 = NR0B1 (DAX1) inhibition; AID 504766; HEK293 Gal4-DAX1 luciferase reporter, luminescence; inhibition, % at 6.75 µM; 340,000 compounds, 0.99% hits; P51843;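 active means inhibition above the mean over all tested compounds plus 3 SD, cut at about 4.2% in these data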;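 further: inhibition shows as a rise in luminescence from relieved DAX1 repression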
Target sequence (P51843 207-470 limits assumed): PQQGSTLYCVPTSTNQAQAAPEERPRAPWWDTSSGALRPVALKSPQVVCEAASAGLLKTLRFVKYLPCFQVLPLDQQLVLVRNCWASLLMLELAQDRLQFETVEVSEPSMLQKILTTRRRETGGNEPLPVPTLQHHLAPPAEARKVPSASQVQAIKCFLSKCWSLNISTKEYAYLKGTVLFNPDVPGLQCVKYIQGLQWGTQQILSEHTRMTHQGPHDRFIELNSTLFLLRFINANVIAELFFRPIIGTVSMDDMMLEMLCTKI
AHR activator = activators of human aryl hydrocarbon receptor. AHR-responsive luciferase reporter cells, luminescence. 320,000 compounds, 2.5% hits. activation, % at 5 µM; in the data active means activation above about 47%
Large screens that a line does not name were inactive.

Cc1ccccc1C(=O)OCc1cnc(Cl)s1	none
CCN(CC)S(=O)(=O)c1ccc2c(c1)N(CC(=O)NCc1ccccn1)C(=O)CO2	none
Cc1ccc2c(c1)/C(=C/c1ccccc1F)C(=O)N2	AHR activator 68
COc1cccc(-c2nnc(SCC(=O)N3CC(C)CC(C)C3)o2)c1 (centres undefined)	DAX1 inh-2 6.7
CC(C(=O)Nc1nccs1)N1C(=O)C2CC=CCC2C1=O (centres undefined)	none
O=C1Nc2ccccc2SC1=Cc1ccccc1	none (no result: AHR activator)
COc1cc(/C=N/Nc2nc3ccccc3s2)ccc1OC(=O)c1ccccc1F	AHR activator 78.3
CCc1nnc(NC(=O)c2cccnc2SC)s1	AHR activator 50.5
N#Cc1c(Nc2ccccc2)sc(C(=O)C2CC2)c1N	AHR activator 49
CCCCOc1ccc(C(=O)N/C(=C\c2ccc(OC)cc2)C(=O)OCc2ccco2)cc1	none
COC(=O)c1ccccc1NC(=O)NCc1ccncc1	ssDAF-12 act 6.6
COc1ccccc1NC(=O)c1cc(Cl)ccc1NC(=O)c1ccco1	AHR activator 63
CCC(C)Nc1ccc(NC(C)CC)cc1 (centres undefined)	none (no result: DAX1 inh-1, hgDAF-12 ag, hcDAF-12 act, ssDAF-12 act)
Fc1ccc(-c2nc3c4ccccc4ccn3c2CC2CCCCC2)cc1	hcDAF-12 act 6.4, ssDAF-12 act 1.6 (no result: DAX1 inh-2, AHR activator)
COc1ccccc1Nc1nc(-c2sc(NC(=O)c3cccc(Cl)c3)nc2C)cs1	none (no result: DAX1 inh-1, hgDAF-12 ag, hcDAF-12 act, ssDAF-12 act, DAX1 inh-2)
c1ccc(-c2nnc(-c3ccccn3)c(-c3ccccn3)n2)nc1	none (no result: DAX1 inh-2)
CCOC(=O)C1(Cc2ccccc2)CCCN(C(=O)COc2ccccc2OC)C1 (centres undefined)	DAX1 inh-2 4.3 (no result: AHR activator)
O=C(NC1CCCC1)c1cc(-c2ccccc2O)on1	none
COCC(C)NC(=S)Nc1ccccc1[N+](=O)[O-] (centres undefined)	ssDAF-12 act 2.4
CCn1c(O)c(N=NC(=S)NCC2CCCO2)c2ccccc21 (centres undefined)	none
C[C@@H]1CN([C@H](C)CO)C(=O)CCCn2nncc2CO[C@H]1CN(C)C(=O)C1CCCCC1	none (no result: AHR activator)
O=C(COc1ccccc1F)Nc1ccc(S(=O)(=O)N2CCCC2)cc1	none
Cc1cccc(NC(=O)c2cc(-c3cccnc3)nc3c(C)cccc23)n1	none
N#Cc1ccccc1OCC(=O)NC(=O)NCc1ccco1	hgDAF-12 ag 11, DAX1 inh-2 7.0
C=CCOc1ccc(C[C@H](N)C(=O)NC[C@H]2O[C@@H](n3ccc(N)nc3=O)[C@H](O)[C@@H]2O)cc1	none (no result: AHR activator)
COc1cc(CNCCc2ccc(F)cc2)ccc1OCc1ccc(Cl)nc1	none
COc1cccc(CN2CCNC(=O)C2CC(=O)NCCOc2cccnc2)c1 (centres undefined)	none
CCc1sc(C(=O)Nc2ccc(F)cc2C)cc1C	none
COc1ccc(NC(=O)Nc2ccc(F)cc2F)cc1	ssDAF-12 act 1.1
CCOc1ccc(S(=O)(=O)N2CCC(C(=O)OC(C)C(=O)NC3CCCCC3C)CC2)cc1 (centres undefined)	none
Cc1nn(-c2ccccc2)cc1/C=N/O	DAX1 inh-2 5.2
Cc1ccc(NC(=O)CCC(=O)NNC(=O)COc2ccccc2)cc1C	AHR activator 68.0
CC(N)(C(=O)O)c1cccc(OCc2cccc(Cl)c2)c1 (centres undefined)	none
O=C(Nc1ccc(Cl)cc1C(=O)Nc1ccccn1)c1ccco1	AHR activator 64
Oc1ccc(Cl)cc1-c1cc(-c2ccccc2Cl)[nH]n1	hcDAF-12 act 6.1, DAX1 inh-2 5.6
CCOC(=O)C1(Cc2cccc(OC)c2)CCCN(C(=O)CCc2cccnc2)C1 (centres undefined)	hgDAF-12 ag 12
CCOc1cc(/C=C2/SC(=S)N(CC(=O)O)C2=O)ccc1OC(=O)c1cccs1	DAX1 inh-2 5.2
COc1ccc(/C=C/S(=O)(=O)NCC(C)C)c(CNC(=O)OC(C)(C)C)c1	none (no result: DAX1 inh-2, AHR activator)
COc1cccc(/C=N/Nc2ncnc3c2[nH]c2ccc(C)cc23)c1OC	AHR activator 62.1
COCC(=O)N1CCC(Oc2ccc(C(=O)N(C)CCCC3CCCC3)cc2)CC1	none
Clc1cnc(N/N=C/c2cccs2)c(Cl)c1	ssDAF-12 act 1.0
O=C1C=C(C2OC(CO)C(O)C2O)C(=O)N1 (centres undefined)	DAX1 inh-2 5.9 (no result: AHR activator)
Cc1c(C(=O)N2CCC(N3CCSCC3)CC2)oc2c(F)cccc12	none
CCOC(=O)C1(Cc2ccccc2C)CCCN(Cc2cn(C)nc2C)C1 (centres undefined)	DAX1 inh-2 6.1
CCSc1ncc(/C=N/Nc2ccc([N+](=O)[O-])cc2)n1C	none
O=C(COc1ccccc1)Nc1nnc(S(=O)(=O)N2CCCCCC2)s1	none
O=C1c2sc3nc4n(c(=O)c3c2CCC1Br)CCCCC4 (centres undefined)	none
Cc1ccc(S(=O)(=O)N2CCN(C(=O)CNC(=O)c3ccc(Br)o3)CC2)cc1	none
O=C1C(=Cc2cccc(F)c2)Cc2ccccc21	hgDAF-12 ag 13 (no result: DAX1 inh-2, AHR activator)
Cc1sc2nc(-c3ccncc3)[nH]c(=O)c2c1-c1ccccc1	AHR activator 53.7 (no result: DAX1 inh-1, hgDAF-12 ag, hcDAF-12 act, ssDAF-12 act, DAX1 inh-2)
Cc1ccc(S(=O)(=O)Nc2cccc(C(=O)N3CCC(C(N)=O)CC3)c2)cc1	none
N/C(=N\OC(=O)CSc1ccccc1)c1ccncc1	hcDAF-12 act 5.7
COc1ccc(C(=O)CSC#N)cc1OC	hgDAF-12 ag 13.0
CCCCn1c(-c2cccs2)nc2nc3ccccc3nc21	none
Cc1nn2c(-c3ccc(F)cc3)ccnc2c1Cl	AHR activator 58.2
O=S(=O)(Nc1cc(Sc2ncn[nH]2)c(O)c2ccccc12)c1ccccc1	none (no result: DAX1 inh-2, AHR activator)
CCC(C)NCCOCCSc1ccc(Cl)cc1 (centres undefined)	none
CCOc1cc(S(=O)(=O)n2cnc(C)c2)ccc1Cl	DAX1 inh-2 4.5
COc1ccccc1-c1nnc(SCC(=O)N2CCCCC2)o1	none
O=C(Nc1ccnn1C1CCN(Cc2c[nH]c3ccccc23)CC1)c1ccccc1	hcDAF-12 act 6.2
O=C(OCC#CCSc1nnc(-c2cc3ccccc3cc2O)o1)c1ccc(F)cc1	none (no result: DAX1 inh-1, DAX1 inh-2, AHR activator)
COc1ccccc1C(=O)Nc1ccccc1SC	AHR activator 55
O=C(CC(=O)c1ccccc1)Nc1cccnc1	none
O=C(Nc1ccc2ccccc2n1)Nc1cccs1	none
CC(C)n1c(CN(C)Cc2ccccc2)nc2c1c(=O)n(C)c(=O)n2C	none (no result: DAX1 inh-2)
Cc1cc(=O)oc2c(C(=O)/C=C\c3cccs3)c(O)ccc12	AHR activator 72.8
CC(=O)C(C(c1ccccc1)N1CCCc2ccccc21)N1CCOCC1 (centres undefined)	ssDAF-12 act 1.1 (no result: AHR activator)
